The results in this text go back to PubChem BioAssay AID624331 (National Center for Advancing Translational Sciences (NCATS), 2012).

SMILES strings stand for the structures. Inconclusive results are not listed. A number with no mark means an inactive call. Activity calls are given as the source filed them. Calls come from the whole dose curve; as a rule, active = well fitted activation curve with a large enough effect; inconclusive = small, poorly fitted or top-dose-only effect; inactive = no such curve, though single readings can be large or run the other way.
Potency is the fitted concentration of half-maximal effect.

The nature of this test: qHTS assay for re-activators of p53 using a Luc reporter: Hit Validation with no p53 Expressed. For activity change, positive = activation: 0% is about no effect. The conditions noted are these: p53-null cells, luciferase reporter counter-screen; series mostly up to 46.1 µM; activity change, positive = activation: at the top concentration. A digest of the protocol:
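Without p53 expression, cells (1000/well, Opti-MEM + 10% FBS) were exposed 24 h at 37 deg C to compounds in a 1:5 series from 10 mM stock (top 46.1 µM in well). Luminescent signal read 10 min after Amplite addition; actives flag unspecific activation.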
In general terms: In qHTS, concentration-response curves come from the screen itself.
`CCCCOC(=O)Nc1ccc(N2CCCCC2)cc1`: the “activity change, positive = activation” value is 27.2%. Consider `CC(C)N1C(=O)CN(C2CCCCCC2)C(=O)C1c1ccccc1F` (centres undefined), for which the “activity change, positive = activation” value is -1.85%. As to `CC(C)[C@H](NC(=O)c1ccc(Cl)cc1Cl)C(=O)NNc1cccc(C(=O)O)c1`, the “activity change, positive = activation” value is 73.4%. On the same count and under the same terms, the result for `COC(=O)c1ccc(/C=C/c2ccc3cccc(OC(C)=O)c3n2)cc1` reads 14.5%.

As for `O=C(O)c1ccc(N/N=C/c2ccc3ncccc3c2)cc1`, the “activity change, positive = activation” value is -33.2%.

Consider `C=CCOc1c(OC)cc(/C=N/Nc2cccc(C(=O)O)c2)c(Br)c1Br`, for which the “activity change, positive = activation” value is 49.3%. In the case of `CCOC(=O)C1=C(C)Nc2ncnn2C1c1c[nH]c2ccccc12` (centres undefined), the “activity change, positive = activation” value was 13.4%. Take `Cc1ccc(S(=O)(=O)NCC(=O)N2CCc3ccccc3C2)cc1`: the “activity change, positive = activation” value was -42.8%.

Consider `COC(=O)CCC(=O)COc1ccccc1C#N`, for which the “activity change, positive = activation” value is 18.7%. Turning to `Cc1ccc(CNc2cc(C(=O)O)ccc2Cl)s1`, the “activity change, positive = activation” value was 86%. For the compound `CCCCn1c(SCC(=O)N2CCCC2=O)nc2cc(S(N)(=O)=O)ccc21`, the “activity change, positive = activation” value is -34.7%. In the case of `COc1ccc(C(C)(C)C)cc1NC(=O)Nc1ccc2c(c1)OCO2`, the “activity change, positive = activation” value was 29.8%. In the case of `Cc1cccc(NC(=O)c2oc3c(c2C)C(=O)CC(C)(C)C3)n1`, the “activity change, positive = activation” value was -5.25%. As for `O=C(NNC(=O)c1cc(-c2ccccc2)nn1-c1ccccc1)c1ccccc1`, the “activity change, positive = activation” value is -31.2%. `CC(C)(C)CC(=O)O/N=C(\N)c1ccccn1`: the Potency was 0.164 µM (active). Regarding `NNC(=O)c1cccc(O)c1`, the “activity change, positive = activation” value is 8.43%. On to `CCOC(=O)c1ccc(N2Cc3ccccc3C2=NC(=O)c2cccs2)cc1`, for which the “activity change, positive = activation” value was 40.9%. For `Cc1cccc(Nc2nc(N3CCOCC3)nc(N3CCOCC3)n2)c1`, the “activity change, positive = activation” value is 17.9%. In the case of `Cc1nn(-c2ccccc2)c(N2CCCC2)c1/C=N/NC(=O)c1cc(-c2ccccc2)nc2ccccc12`, the “activity change, positive = activation” value was -13.5%. The same measure, in the same setting: the result for `c1ccc(-c2cc3cc4c(cc3cn2)OCO4)cc1` reads 67.8%; that for `O=C(Nc1cnc2ccccc2c1)C1COc2ccccc2O1` (centres undefined), 28.8%; that for `Cn1c(CCN2CCCCC2)nc2cc(NC(=O)Nc3ccccc3)ccc21`, -15.9%. On to `COc1ccc(/C=N/Nc2nncc3ccccc23)cc1`, for which the “activity change, positive = activation” value was 31.9%. Turning to `Cc1cccc(-c2noc(CCC(=O)N3CCN(c4cc(C)ccc4C)CC3)n2)c1`, the “activity change, positive = activation” value is -1.43%. Take `CCOC(=O)C(C(C)=O)C(c1ccc(OC)cc1)C(C(C)=O)C(=O)OCC` (centres undefined): the “activity change, positive = activation” value is -8.98%. On to `CCOc1ccc(/C=N/NC(=O)CN2CCSCC2)cc1`, for which the “activity change, positive = activation” value was -8.87%.

Take `CC(=O)c1cccc(NC(=O)c2sc(Cl)nc2C)c1`: the “activity change, positive = activation” value is -42.3%. For the compound `COC(=O)c1cn[nH]c1NC(=S)Nc1ccc(C)cc1Cl`, the “activity change, positive = activation” value is 58.3%. With `Cc1ccnc(NC(=O)/C=C/c2cccs2)c1`, the “activity change, positive = activation” value was -14.7%. With `Cc1cccc2nc(CSC(=N)N)c(Br)n12`, the “activity change, positive = activation” value is -13.8%.

With `Cc1cc(-n2c(C)cc(C(=O)COc3cc(F)ccc3[N+](=O)[O-])c2C)no1`, the “activity change, positive = activation” value is -15.7%. Same read-out and setting: the result for `CC(C)(C)c1ccc(NC(=O)COC(=O)c2ccc(NS(=O)(=O)c3ccc(F)c(F)c3)cc2)cc1` reads -2.43%; that for `CN(C)c1ccc(/C=N/N=C/c2ccccc2O)cc1`, -28.4%. With `COc1ccc2oc(C(=O)OCC(=O)NCCN3C(=O)CSC3=O)c(C)c2c1`, the “activity change, positive = activation” value was 38%.

In the case of `O=C(Nc1cccnc1)c1ccc([N+](=O)[O-])s1`, the “activity change, positive = activation” value is -52.7%.

`Cc1ccc(-c2nnc(Oc3cccc(C)c3)c3ccccc23)cc1`: the “activity change, positive = activation” value is 37.7%.

Consider `CCC(=O)c1ccc(OC(=O)Cc2ccc(OC)cc2)cc1`, for which the “activity change, positive = activation” value was -69%. Take `Cc1cc(NC(=O)c2ccco2)sc1C`: the “activity change, positive = activation” value is -3.27%. Consider `Cc1nc2ccccc2nc(C)c1=NOCc1ccccc1Cl`, for which the “activity change, positive = activation” value is -25.3%.
